Test results as given in PubChem BioAssay AID624453 (National Center for Advancing Translational Sciences (NCATS), 2012).
Activity calls are given as the source filed them. The call rests on the fitted dose curve; in most records, active means well fitted curve in the direction sought with a large enough effect; inactive means no such curve, though single readings can be large or run the other way.

Each compound was assayed against D(2) dopamine receptor (Homo sapiens) (UniProt P14416) (assay: HTS Assay for Allosteric Antagonists of the Human D2 Dopamine Receptor: Hit Validation in primary assay). Conditions: HEK293 TREx D2, calcium flux, dopamine EC80 antagonism; series mostly up to 41.8 µM.
Sequence of D(2) dopamine receptor (Homo sapiens) (P14416 whole entry, looked up): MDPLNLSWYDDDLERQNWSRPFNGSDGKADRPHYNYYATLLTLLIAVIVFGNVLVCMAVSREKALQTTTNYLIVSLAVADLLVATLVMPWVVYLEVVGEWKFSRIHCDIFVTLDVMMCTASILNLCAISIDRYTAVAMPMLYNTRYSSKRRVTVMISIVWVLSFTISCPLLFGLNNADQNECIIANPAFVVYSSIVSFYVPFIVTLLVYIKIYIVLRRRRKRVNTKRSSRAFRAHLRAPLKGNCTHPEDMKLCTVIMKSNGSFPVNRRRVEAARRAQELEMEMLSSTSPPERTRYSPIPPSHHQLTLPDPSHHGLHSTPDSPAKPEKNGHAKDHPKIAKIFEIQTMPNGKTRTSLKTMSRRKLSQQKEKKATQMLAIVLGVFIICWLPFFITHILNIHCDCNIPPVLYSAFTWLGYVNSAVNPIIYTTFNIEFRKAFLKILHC
Excerpt: Dopamine receptors (DARs) are involved in the etiology and/or therapy of a number of neuropsychiatric and endocrine disorders. For instance, all receptor-based antiparkinsonian drugs work via stimulating the D2 DAR subtype whereas all FDA-approved antipsychotic agents are antagonists of this receptor. […] There are three different types of allosteric modulators that we are seeking, two of which will stimulate or augment receptor signaling, allosteric agonists and potentiators, while the third, allosteric antagonists, will attenuate receptor signaling. The present primary screening assay measures compound antagonism after an EC80 addition of dopamine by tracking calcium flux in a […], inducible Hek293 Trex D2 cell line. NIH Chemical Genomics Center [NCGC] NIH Molecular Libraries Probe Centers Network [MLPCN] MLPCN Grant: NS064831 Assay Submitter (PI): David Sibley
Freshly passaged cells are plated in 1536 well black, clear bottom plates at a density of 4000 cells/well in 3 ul of complete media containing 1x tetracycline inducer. After an overnight incubation at 30 C in 5% CO2, cells are loaded with 2 ul of the no wash Calcium Assay Kit (ABD Bioquest) and incubated at room temperature for 30 to 90 minutes before it's read.

outcome, inactive:
O=C(OCc1ccccc1)c1ccccc1
COc1ccc2cc3[n+](cc2c1OC)CCc1cc2c(cc1-3)OCO2
C[C@]12CCC3c4ccc(OS(=O)(=O)O)cc4CCC3C1CCC2=O (some centres not stated)
CC(C)(C)NCC(O)c1cc(O)cc(O)c1 (configuration not stated)
CC(=O)OC1CC2C(C)(C)C(O)CC(O)[C@@]2(C)C2CC[C@@]3(C)C(=CC(=O)OC3c3ccoc3)[C@]12C (some centres not stated)
CC(CCC(=O)O)C1CCC2C3CC[C@H]4CC(O)CC[C@@]4(C)C3CC[C@@]12C (some centres not stated)
CCCCCCCCCCCC1=C(O)C(=O)C=C(O)C1=O
COc1ccc(-c2c(O)c3c(OC)c4c(cc3oc2=O)OC(C)(C)C=C4)cc1
NS(=O)(=O)c1cc(C2(O)NC(=O)c3ccccc32)ccc1Cl (configuration not stated)
NCC1O[C@@H](OC2C(N)C[C@H](N)[C@@H](O[C@H]3OC(CO)C(O)C(N)C3O)C2O)C(N)C(O)C1O (some centres not stated)
O=C(O)c1cc(=O)c2ccccc2[nH]1
Cc1cc(C)nc(NS(=O)(=O)c2ccc(N)cc2)n1
CC1OC(OC2C(CO)OC(OC3C(CO)OC(O)C(O)C3O)C(O)C2O)C(O)C(O)C1NC1C=C(CO)C(O)C(O)C1O (configuration not stated)
CC(C)c1c(O)ccc2c1CCC1[C@@](C)(C=O)CCC[C@@]21C (some centres not stated)
CC1=CC(=O)c2ccccc2C1=O
CCCCNc1ccc(C(=O)OCCN(C)C)cc1
COc1cc(OC)c2ccc(=O)oc2c1
